{
  "source": "PubChem BioAssay (NCATS)",
  "key": {"[1]": {"assay": "P-glycoprotein substrates identified in KB-3-1 adenocarcinoma cell line, qHTS therapeutic library screen (AID 1346986);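 also: potency is read from the fitted curve at half-maximal effect; potency is for cytotoxicity meaning loss of cell viability; nearly all actives have a fitted effect of over 60% in size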", "method_in_brief": "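72 h cell-killing screen, 500 cells/well, CellTiter-Glo luminescence. Paired lines KB-3-1/KB-8-5-11; P-gp dependence checked by tariquidar co-treatment and HEK-293 MDR-19 versus empty-vector cells.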"}, "[2]": {"assay": "P-glycoprotein substrates identified in KB-8-5-11 adenocarcinoma cell line, qHTS therapeutic library screen (AID 1346987); also: potency is read from the fitted curve at half-maximal effect; nearly all actives have a fitted effect of over 65% in size", "method_in_brief": "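Compounds are pinned in dose-response onto KB-8-5-11 cells (500 cells/well, colchicine-free medium) and left 72 h at 37 degree C. CellTiter-Glo luminescence then yields AC50 values.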"}, "[3]": {"assay": "Primary qHTS for inhibitors of nuclear receptor binding SET domain protein 2 (NSD2) in an isogenic RCH-ACV NSD2 p.E1099K mutant (9B) (AID 1645876); also: potency is read from the fitted curve at half-maximal effect; nearly all actives have a fitted effect of over 70% in size"}, "[4]": {"assay": "Primary qHTS for inhibitors of nuclear receptor binding SET domain protein 2 (NSD2) in an RCH-ACV wild type WT cells (2C) (AID 1645877); also: potency is read from the fitted curve at half-maximal effect; nearly all actives have a fitted effect of over 70% in size"}, "[5]": {"assay": "qHTS for Inhibitors of the Functional Ribonucleoprotein Complex (vRNP) of Lassa (LASV) Arenavirus: LASV Primary Screen - GLuc reporter signal (AID 1347082; calls by dose curve; tested in HEK293 reporter line; also: nearly all actives have a fitted effect of over 60% in size; also: potency is read from the fitted curve at half-maximal effect)"}, "[6]": {"assay": "qHTS for Inhibitors of the Functional Ribonucleoprotein Complex (vRNP) of Lassa (LASV) Arenavirus: Viability assay - alamar blue signal for LASV Primary Screen (AID 1347083; calls by dose curve; tested in HEK293 reporter line; also: nearly all actives have a fitted effect of over 80% in size; also: potency is read from the fitted curve at half-maximal effect)"}, "[7]": {"assay": "qHTS for Inhibitors of the Functional Ribonucleoprotein Complex (vRNP) of Lymphocytic Choriomeningitis Arenaviruses (LCMV): Viability assay - alamar blue signal for LCMV Primary Screen (AID 1347085; calls by dose curve; tested in HEK293 reporter line; also: nearly all actives have a fitted effect of over 80% in size; also: potency is read from the fitted curve at half-maximal effect)"}, "[8]": {"biological_target": "Nucleoprotein (Lymphocytic choriomeningitis virus (strain Armstrong)) (UniProt P09992)", "sequence (P09992 whole entry, looked up)": "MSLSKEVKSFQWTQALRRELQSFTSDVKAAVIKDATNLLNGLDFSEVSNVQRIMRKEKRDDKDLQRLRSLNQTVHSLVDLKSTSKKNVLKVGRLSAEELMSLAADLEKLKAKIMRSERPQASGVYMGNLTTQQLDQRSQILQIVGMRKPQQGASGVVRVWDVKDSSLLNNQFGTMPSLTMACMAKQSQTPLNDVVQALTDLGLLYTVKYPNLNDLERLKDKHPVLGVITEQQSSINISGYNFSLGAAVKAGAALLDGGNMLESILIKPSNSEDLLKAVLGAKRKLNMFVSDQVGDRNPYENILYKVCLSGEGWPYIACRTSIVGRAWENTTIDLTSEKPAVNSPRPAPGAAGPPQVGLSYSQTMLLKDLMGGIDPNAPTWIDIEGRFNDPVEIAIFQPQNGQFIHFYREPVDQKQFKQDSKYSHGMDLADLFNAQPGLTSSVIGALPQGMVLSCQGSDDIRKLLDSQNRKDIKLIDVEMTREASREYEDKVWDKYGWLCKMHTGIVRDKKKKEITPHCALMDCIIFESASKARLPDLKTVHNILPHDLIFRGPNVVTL", "assay": "qHTS for Inhibitors of the Functional Ribonucleoprotein Complex (vRNP) of Lymphocytic Choriomeningitis Arenaviruses (LCMV): LCMV Primary Screen - GLuc reporter signal (AID 1347086; calls by dose curve; also: series mostly up to about 57 µM; nearly all actives have a fitted effect of over 70% in size)"}},
  "note": "Records with an inconclusive call do not appear. A call without a number means that no potency is given here. A number with no mark means an inactive call. The source made the active and inactive calls. Unless noted, calls follow the shape of the dose curve; as a rule, active = well fitted curve in the direction sought with a large enough effect; inconclusive = small, poorly fitted or top-dose-only effect, or another doubt; inactive = no such curve, though single readings can be large; an effect the other way counts as inactive or inconclusive.",
  "data": [
    {"smiles": "COCC1OC(=O)c2coc3c2C1(C)C1=C(C3=O)C2CCC(=O)C2(C)CC1OC(C)=O", "note": "(stereo not drawn)", "values": [
      {"measurement": "Potency", "setting": "[1]", "value": "20.6 µM (active)"},
      {"measurement": "Potency", "setting": "[2]", "value": "6.51 µM (active)"},
      {"measurement": "Potency", "setting": "[3]", "value": "3.66 µM (active)"},
      {"measurement": "Potency", "setting": "[4]", "value": "1.3 µM (active)"}
    ]},
    {"smiles": "COc1cc(/C=C/C(=O)c2ccc(O)cc2O)ccc1O", "values": [
      {"measurement": "Potency", "setting": "[5]", "value": "inactive"},
      {"measurement": "Potency", "setting": "[6]", "value": "inactive"}
    ]},
    {"smiles": "CC[C@H]1OC(=O)[C@H](C)C(=O)[C@H](C)[C@@H](O[C@H]2O[C@H](C)C[C@H](N(C)C)[C@@H]2O)[C@](C)(OC)C[C@@H](C)C(=O)[C@H](C)[C@H]2N(CCCCn3cnc(-c4cccnc4)c3)C(=O)O[C@]12C", "values": [
      {"measurement": "Potency", "setting": "[5]", "value": "inactive"},
      {"measurement": "Potency", "setting": "[6]", "value": "inactive"},
      {"measurement": "Potency", "setting": "[7]", "value": "inactive"}
    ]},
    {"smiles": "CC(=O)[C@]1(O)Cc2c(O)c3c(c(O)c2[C@@H](O[C@H]2C[C@H](N)[C@@H](O)[C@H](C)O2)C1)C(=O)c1ccccc1C3=O", "values": [
      {"measurement": "Potency", "setting": "[5]", "value": "10.9 µM (active)"},
      {"measurement": "Potency", "setting": "[6]", "value": "0.769 µM (active)"},
      {"measurement": "Potency", "setting": "[7]", "value": "0.611 µM (active)"}
    ]},
    {"smiles": "COc1cc(OC)c2c(=O)cc(-c3ccccc3)oc2c1", "values": [
      {"measurement": "Potency", "setting": "[5]", "value": "inactive"},
      {"measurement": "Potency", "setting": "[6]", "value": "inactive"},
      {"measurement": "Potency", "setting": "[7]", "value": "inactive"}
    ]},
    {"smiles": "COc1ccc(-c2cc(=O)c3c(O)cc(O)c(-c4cc(-c5cc(=O)c6c(O)cc(OC)cc6o5)ccc4OC)c3o2)cc1", "values": [
      {"measurement": "Potency", "setting": "[5]", "value": "inactive"},
      {"measurement": "Potency", "setting": "[6]", "value": "inactive"}
    ]},
    {"smiles": "COc1cccc(-c2ccc(NC(=O)C3=C(C(=O)O)CCC3)c(F)c2)c1", "values": [
      {"measurement": "Potency", "setting": "[5]", "value": "inactive"},
      {"measurement": "Potency", "setting": "[6]", "value": "inactive"},
      {"measurement": "Potency", "setting": "[7]", "value": "inactive"}
    ]},
    {"smiles": "CC(C)CCCC(=O)O", "values": [
      {"measurement": "Potency", "setting": "[5]", "value": "inactive"},
      {"measurement": "Potency", "setting": "[6]", "value": "inactive"},
      {"measurement": "Potency", "setting": "[7]", "value": "inactive"},
      {"measurement": "Potency", "setting": "[8]", "value": "inactive"}
    ]},
    {"smiles": "COc1ccc(C2CC(=O)c3c(O)cc(O)cc3O2)cc1O", "note": "(stereo not drawn)", "values": [
      {"measurement": "Potency", "setting": "[5]", "value": "inactive"},
      {"measurement": "Potency", "setting": "[6]", "value": "inactive"}
    ]},
    {"smiles": "CCC12CCCN3CCC4(C(=C(C(=O)OC)C1)Nc1ccccc14)C32", "note": "(stereo not drawn)", "values": [
      {"measurement": "Potency", "setting": "[5]", "value": "inactive"},
      {"measurement": "Potency", "setting": "[6]", "value": "inactive"},
      {"measurement": "Potency", "setting": "[7]", "value": "inactive"}
    ]},
    {"smiles": "COc1cccc2c1C(=O)c1c(O)c3c(c(O)c1C2=O)C[C@@](O)(C(=O)CO)C[C@H]3O[C@H]1C[C@H](N)[C@H](O)[C@H](C)O1", "values": [
      {"measurement": "Potency", "setting": "[5]", "value": "13.7 µM (active)"},
      {"measurement": "Potency", "setting": "[6]", "value": "1.09 µM (active)"},
      {"measurement": "Potency", "setting": "[7]", "value": "0.863 µM (active)"}
    ]},
    {"smiles": "CCC(=C(c1ccc(O)cc1)c1ccc(OCCNC)cc1)c1ccccc1", "values": [
      {"measurement": "Potency", "setting": "[5]", "value": "3.43 µM (active)"},
      {"measurement": "Potency", "setting": "[6]", "value": "3.43 µM (active)"},
      {"measurement": "Potency", "setting": "[7]", "value": "13.7 µM (active)"}
    ]},
    {"smiles": "CCS(=O)(=O)c1cccc(-c2cc(C(=O)NC3CCN(C)CC3)c(C)c3[nH]c4ncc(C)cc4c23)c1", "values": [
      {"measurement": "Potency", "setting": "[5]", "value": "12.2 µM (active)"},
      {"measurement": "Potency", "setting": "[6]", "value": "6.85 µM (active)"},
      {"measurement": "Potency", "setting": "[7]", "value": "6.11 µM (active)"}
    ]}
  ]
}
